Results taken from PubChem BioAssay (NCI).
About 79,000 compounds went through this panel and 15% of them were active in at least one assay; those are over-represented in the sample as a whole. Cut-off read from the data, not from the text of the source: active = growth inhibition above about 70%; inactive = the rest.

Tests used:
[1] = NCI Yeast Anticancer Drug Screen. Data for the rad50 strain (AID 155);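 note: 0% = growth of vehicle-only cultures of the same strain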; conditions: S. cerevisiae rad50 strain growth inhibition; at 50.0 µM; hits give high values
How it was run: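 Compounds were tested on a yeast strain with an engineered DNA damage repair alteration; the reported value is growth inhibition normalised to vehicle treatment.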

[2] = NCI Yeast Anticancer Drug Screen. Data for the mec2-1 strain (AID 157); conditions: S. cerevisiae mec2-1 strain, at 50.0 µM, hits give high values
How it was run: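 Each compound was tested on mec2-1 yeast, a strain altered in DNA damage repair or cell cycle control. Growth inhibition is reported relative to vehicle.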

[3] = NCI Yeast Anticancer Drug Screen. Data for the sgs1 mgt1 strain (AID 161);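 note: 0% = growth of cultures given vehicle only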; conditions: S. cerevisiae sgs1 mgt1 strain, at 50.0 µM, hits give high values
How it was run: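 Inhibition of yeast growth, normalised to vehicle-treated controls, is reported for a strain bearing genetic alterations in DNA damage repair.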

[4] = NCI Yeast Anticancer Drug Screen. Data for the cln2 rad14 strain (AID 165);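 note: 0% = growth equal to vehicle treated cultures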; conditions: S. cerevisiae cln2 rad14 strain, at 50.0 µM, hits give high values
How it was run: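 Test compounds were added to cln2 rad14 yeast cultures; inhibition of growth was then determined by comparison with vehicle treatment.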

[5] = NCI Yeast Anticancer Drug Screen. Data for the bub3 strain (AID 167); conditions: S. cerevisiae bub3 mutant strain, at 50.0 µM, hits give high values
How it was run: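 Growth of a checkpoint-deficient yeast mutant is measured after compound exposure. Values represent inhibition relative to vehicle.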

[6] = NCI Yeast Anticancer Drug Screen. Data for the mlh1 rad18 strain (AID 175); conditions: S. cerevisiae mlh1 rad18 strain growth inhibition; at 50.0 µM; hits give high values
How it was run: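 Inhibition values reflect reduced growth of mutant yeast versus vehicle-treated controls following compound exposure; the mutations affect DNA damage repair.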

Measured: growth inhibition

CCOC(=O)COc1c(C)cccc1C
inactive: [1] 17.6% | [2] 5.45% | [3] -2.5% | [4] 14.8% | [5] 32.5% | [6] 12.5%

O=C(O)C(=Cc1cccc2ccc3ccccc3c12)C(=O)O
inactive: [1] -8.7% | [2] -17.2% | [3] -4.8% | [4] -4.45% | [5] -1.8% | [6] -6.2%

Cc1cc2c(c(C(N)=O)c1C)-c1cccc(Cl)c1C2=O
inactive: [1] 13.1% | [2] 12.2% | [3] 9.7% | [4] 11% | [5] 1.35% | [6] -1.3%

CC1=NN(c2ccccc2)C(=O)C1=C1SCCCS1
inactive: [1] -14.2% | [2] -25.4% | [3] 10.6% | [4] 16.4% | [5] -4.9% | [6] 1.8%

Cc1c(C(CC(=O)c2ccccc2)C(=O)O)c2ccccc2n1C (stereo not drawn)
inactive: [1] 2.05% | [2] -25.3% | [3] 23.2% | [4] -32.3% | [5] 52% | [6] -11.4%

Cc1cccc(C)c1NC(=S)N(CCC#N)C1CC(C)CC(C)(C)C1 (stereo not drawn)
inactive: [1] 3.45% | [2] 4.35% | [3] 19.6% | [4] -2.8% | [5] 19.9% | [6] -20%

CC1=C(C(=O)OCCc2ccc([N+](=O)[O-])cc2)C(c2cccc([N+](=O)[O-])c2)C(C(=O)OC(C)C)=C(C)N1 (stereo not drawn)
inactive: [1] 0.15% | [2] -6.95% | [3] 12.8% | [4] 0.45% | [5] 16.1% | [6] -30.9%

C[Si](C)(C)c1ccc(-c2ccccc2)cc1
inactive: [1] 20.1% | [2] -8.65% | [3] 2.25% | [4] -61.7% | [5] 22.5% | [6] -18.4%

Cc1ccnc(N=C(N)Nc2cc(C)ccn2)c1
inactive: [1] 19.6% | [2] 26.4% | [3] 13.1% | [4] 11.2% | [5] 6.75% | [6] 8.85%

CCOc1nc(OCC)c2cnn(C)c2n1
inactive: [1] 6.3% | [2] 1.75% | [3] -3.55% | [4] -28.8% | [5] 7.55% | [6] -3.55%

CC(=O)OCC1OC(n2c(-c3ccc(Cl)cc3)cc(-c3ccccc3)c(C#N)c2=S)C(OC(C)=O)C(OC(C)=O)C1OC(C)=O (stereo not drawn)
inactive: [1] 20.6% | [2] -9.25% | [3] 6.5% | [4] 2.8% | [5] 17.8% | [6] 14.2%

CC(C)CCc1ccc2ccc3cccc4ccc1c2c34
inactive: [1] -17.6% | [2] 3.55% | [3] -1.15% | [4] -26.3% | [5] -0.85% | [6] -8.1%

CC(NN(C)C(=S)Nc1ccccc1)c1ccccn1 (stereo not drawn)
inactive: [1] -6.7% | [2] -7.15% | [3] -9.15% | [4] -10.8% | [5] -4.75% | [6] -0.1%

CCOc1ccc(N(O)C(C)=O)cc1
inactive: [1] 1.9% | [2] -10.4% | [3] 3% | [4] -43.4% | [5] -8.75% | [6] 0%

CC(=O)OC1COC(NC(=O)N(CCCl)N=O)C(OC(C)=O)C1OC(C)=O (stereo not drawn)
inactive: [1] 6.25% | [2] 7.55% | [3] -25.8% | [4] -11.2% | [5] -31.2% | [6] 48.8%

COc1ccc(C2CC(=O)NC2=O)cc1OC (stereo not drawn)
inactive: [1] 4.8% | [2] 17.4% | [3] -6.55% | [4] -12.2% | [5] 1.8% | [6] -5.65%

COC(=O)C1CSCN1 (stereo not drawn)
inactive: [1] -23.9% | [2] -4.3% | [3] -26.9% | [4] -61.4% | [5] -3.5% | [6] -12.8%

Nc1ccccc1SC(CC(=O)c1ccccc1)c1cccc([N+](=O)[O-])c1 (stereo not drawn)
inactive: [1] -31.1% | [2] -26.1% | [3] 0.55% | [4] -29.6% | [5] -17.9% | [6] -13.5%

O=C(O)/C(=C\c1ccncc1)c1cccc2ccccc12
inactive: [1] 0.85% | [2] -12% | [3] -37.4% | [4] -24.9% | [5] -32% | [6] -9.65%

CCOC(=O)C1CC1c1ccccc1 (stereo not drawn)
inactive: [1] 6.1% | [2] -7.9% | [3] -0.25% | [4] -8.65% | [5] -3.6% | [6] 8.5%

O=C(O)NC(c1ccccc1)C(NC(=O)c1ccccc1)c1ccccc1 (stereo not drawn)
inactive: [1] -0.45% | [2] -4.1% | [3] 5.75% | [4] 7.15% | [5] -7.35% | [6] 31.4%

CCOC(=O)c1n[nH]c(=S)[nH]c1=O
inactive: [1] -7.95% | [2] -1.8% | [3] -3.05% | [4] -16.9% | [5] 11.7% | [6] -14.9%

O=C(O)C(Cc1ccc(OS(=O)(=O)Cc2ccccc2)cc1)NS(=O)(=O)Cc1ccccc1 (stereo not drawn)
inactive: [1] 29.9% | [2] 5.2% | [3] 8.1% | [4] 5.1% | [5] 12.4% | [6] 24.1%

CC12CCC(=O)C=C1CCC1C2CCC2(C)C1CCC2(O)C(=O)Cn1c(=O)cc[nH]c1=O (stereo not drawn)
inactive: [1] 10.3% | [2] 4.65% | [3] 1.5% | [4] 14.7% | [5] -2.7% | [6] 11.5%

CCCCCCCC/C=C/CCCCCCCC(=O)N(CCOC(=O)C(C)(C)C)CCOC(=O)C(C)(C)C
inactive: [1] 37.5% | [2] 9.5% | [3] 25.6% | [4] 24.2% | [5] -2.45% | [6] 39.2%

COC(=O)c1ccccc1NC(=O)Nc1ccccc1
inactive: [1] 3.1% | [2] 9.35% | [3] 3.25% | [4] -14.9% | [5] 4.25% | [6] 8.35%

COc1cc(C(=O)CCC(=O)O)c(OC)c(CBr)c1CBr
inactive: [1] -20.3% | [2] -0.4% | [3] -2.7% | [4] -23.8% | [5] -2.15% | [6] -13.8%

CC1CCCN2C(=O)CN(Cc3ccccc3)CC(=O)N12 (stereo not drawn)
inactive: [1] 9.85% | [2] -3.3% | [3] -8.55% | [4] 13.4% | [5] 3.1% | [6] -4.45%

COc1cccc(C2CC(C)(N3CCCC3)Oc3cc4c(cc32)OCO4)c1O (stereo not drawn)
inactive: [1] 7.5% | [2] 13.9% | [3] 10% | [4] 13.8% | [5] 28.6% | [6] -10.2%

CC1(Cc2ccccc2)NC(=S)NC1=O (stereo not drawn)
inactive: [1] -1.25% | [2] -10.8% | [3] -9.9% | [4] 5.75% | [5] -1.7% | [6] -7.35%

O=C(O)Cn1ccc(=O)c2ccc([N+](=O)[O-])cc21
inactive: [1] 35.7% | [2] 15.2% | [3] 13.7% | [4] 26.9% | [5] 23.8% | [6] -47.5%

CCN1C(=O)C(=O)C(CC)(CC)C1=O
inactive: [1] -8.4% | [2] -1.75% | [3] -7% | [4] -8.25% | [5] 0.85% | [6] -13.6%

CCOP(=O)(OCC)C(NC(=O)C(C(F)(F)F)C(F)(F)F)c1ccccc1 (stereo not drawn)
inactive: [1] 7.85% | [2] 16.2% | [3] 0.05% | [4] 24.4% | [5] 34.1% | [6] -14.1%

CCOC(=C[P+](c1ccccc1)(c1ccccc1)c1ccccc1)OCC
inactive: [1] -6.5% | [2] 20.8% | [3] 2.35% | [4] -9.5% | [5] -3.6% | [6] -36%

COc1nc(C(O)C2OC(C)(C)OCC2O)[nH]c1C#N (stereo not drawn)
inactive: [1] 6.05% | [2] 7% | [3] 7.75% | [4] 10.7% | [5] 2.35% | [6] 7.35%

CCOc1nc2ccc(N)cc2s1
inactive: [1] 19.6% | [2] -9.55% | [3] 3.25% | [4] -31.9% | [5] 11.4% | [6] -12.3%

CN(C)c1ccc2c(c1)C(O)c1ccccc1-2 (stereo not drawn)
inactive: [1] -7.3% | [2] -6.55% | [3] 1.1% | [4] -0.65% | [5] 19.4% | [6] 0.7%

S=C(Nc1ccccc1)Nc1ccccc1S
inactive: [1] -15.4% | [2] -19.8% | [3] 6.75% | [4] -20.4% | [5] 14.7% | [6] -18.9%
